MITF primary – MITF inhibitors, primary screen, biochemical, AlphaScreen, human | Microphthalmia-associated transcription factor (Homo sapiens), O75030 | 650,000 compounds, 0.91% hits | AlphaScreen MITF homodimerization, bead proximity signal | inhibition, % at 2.6 µM; in the data active = inhibition above about 50%;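 also: 0% = vehicle wells with protein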
GPR151 ag – activators of human GPR151, primary screen, cell-based, PathHunter beta-arrestin, luminescence | 650,000 compounds, 1% hits | AID 1508602, 2020 | PathHunter beta-arrestin GPR151 cells | activation, % at 11.2 µM; in the data active = activation above about 4.9%;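 also: 0% = median of compound wells and 100% = cells with positive control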
FBW7 activator – FBW7 E3 ligase activators, primary screen, biochemical, AlphaScreen, human; F-box/WD repeat-containing protein 7 (Homo sapiens), Q969H0; AlphaScreen FBW7–phospho-cyclin E peptide binding, activator screen; normalized activity (activation), % at 26.1 µM; 650,000 compounds, 0.13% hits; AID 1259310, 2017; in the data active = normalized activity above about 1.9%;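 also: purified mutant Fbw7 with reduced substrate affinity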
TEAD-YAP inh – TEAD-YAP interaction inhibition, primary screen, TEAD-YAP interaction inhibitor project, luminescence, HEK-TIYL cells. TEAD-Gal4/YAP UAS-luciferase luminescence. AID 1259422, 2018. 640,000 compounds, 1.4% hits. inhibition, % at 9.12 µM; in the data active = inhibition above about 32%;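 also: 0% = median of test compound wells and 100% = reference inhibitor wells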
GPR151 confirm – GPR151 activators, triplicate retest, confirmation, cell-based, PathHunter beta-arrestin, luminescence | 6,700 tested, under 10 active | AID 1508609, 2020 | GPR151 PathHunter beta-arrestin cells, 90 min; % of EA-reagent control over plate median | shares compounds with GPR151 ag | activation, % at 11.2 µM;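 active = mean percent activation across replicates above the confirmation screen cutoff of 4.91%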
GPR119 counter – GPR119 activators in beta-arrestin cells, counter-screen for GPR151 activator project, cell-based, PathHunter beta-arrestin, luminescence, triplicate. 6,700 compounds, 0.3% hits. shares compounds with GPR151 ag. 90 min; 0 = compound-well median, 100 = enzyme-acceptor control. AID 1508611, 2020. activation, % at 11.2 µM;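 active = mean percent activation in the counterscreen above 29.09%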;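 also: counterscreen on off-target GPR119 to flag nonselective hits from the GPR151 activator screen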
Target sequence (Q8TDV5 whole entry, looked up): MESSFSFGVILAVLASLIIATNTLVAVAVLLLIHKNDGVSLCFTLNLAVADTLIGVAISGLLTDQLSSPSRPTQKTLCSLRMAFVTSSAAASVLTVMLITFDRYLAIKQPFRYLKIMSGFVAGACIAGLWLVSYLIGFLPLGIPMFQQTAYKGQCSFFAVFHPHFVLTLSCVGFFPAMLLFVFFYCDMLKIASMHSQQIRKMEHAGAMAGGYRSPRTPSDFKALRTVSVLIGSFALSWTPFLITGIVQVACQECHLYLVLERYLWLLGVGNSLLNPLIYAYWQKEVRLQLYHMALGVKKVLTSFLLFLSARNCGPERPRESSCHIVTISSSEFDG
* hit, by the source's call; nt = no result given; ! = a repeat was not active. A selection: hits, their analogues and other compounds. The true share with any hit is near 3.4%.

SMILES	MITF primary	GPR151 ag	FBW7 activator	TEAD-YAP inh	GPR151 confirm	GPR119 counter
Cc1nc(C)c(I)c(NC2CCCCC2)n1	3	0	0	-6	nt	nt
CC1CCN(C(=O)Cn2c(SCC(=O)N3CCc4ccccc43)nc3ccccc32)CC1	5	2	0	2	nt	nt
COc1ccccc1N1CCN(C(=O)c2cnc(N3CCN(c4ncccn4)CC3)c3ccccc23)CC1	6	5.3*	0	24	2	14
COc1cccc(N2CCn3c2nc2c3c(=O)n(Cc3ccccc3)c(=O)n2C)c1	-3	2	0	3	nt	nt
CC(C)=CCC[C@@H](C)C1CC[C@@]2(C)C3=C(CC[C@]12C)[C@@]1(C)CCC(O)C(C)(C)[C@@H]1CC3 (some centres undefined)	-1	7.7*!	0	6	1	11
COc1cc([N+](=O)[O-])cc(/C=C2/C(=O)NC(=O)N(c3cccc(C)c3)C2=O)c1O	2	5.3*	0	4	1	7
Cc1c(S(=O)(=O)Nc2cccc(Cl)c2)c(=O)n(C)c(=O)n1C	2	0	0	-2	nt	nt
CN(C)c1ccc(NC(=O)CC2NCCNC2=O)cc1 (centres undefined)	7	5.0*	0	-5	-1	1
CC1CCCN(S(=O)(=O)c2cccs2)C1 (centres undefined)	2	10*	0	2	0	8
CCOC(=O)c1c(C)oc2nc(CCl)[nH]c(=O)c12	-4	12*	0	4	-1	-9
C=CCn1cc(/C=c2\sc3n(c2=O)C(c2ccc(Cl)cc2)C(C(=O)OCC)=C(C)N=3)c2ccccc21 (centres undefined)	16	1	0	-1	nt	nt
O=C1c2cccc3cc([N+](=O)[O-])cc(c23)C(=O)N1c1ccccc1	-8	0	0	-13	nt	nt
O=C(CCC1CCCN(C(=O)CC2CCCCC2)C1)N1CCN(c2ccccn2)CC1 (centres undefined)	2	0	0	2	nt	nt
CCn1c(SCC(=O)Nc2nc(C)cs2)nc2c(c1=O)SCC2	-4	6.3*	0	11	0	1
CCN1CCCc2cc(CN3CCc4c(nc(C)[nH]c4=O)C3)ccc21	16	-1	0	4	nt	nt
O=c1c2sccc2nc(SCc2ccccc2F)n1Cc1ccccc1F	2	0	0	9	nt	nt
O=C1[C@H]2[C@H]3[C@H](O)[C@H](O)C/C(=N\OCc4ccccc4)[C@H]3CC[C@H]2C(=O)N1C1CCCCC1	2	5.8*	1	nt	2	21
COCCN(CCOC)S(=O)(=O)c1ccc(C(=O)Nc2nc(-c3ccncc3)cs2)cc1	-9	8.8*	0	-3	1	13
Cc1cc(Br)ccc1NC(=O)CCN1C(=S)NC(C)(C)CC1C (centres undefined)	-12	0	0	1	nt	nt
COc1ccc(/C=N/NC(=O)COc2cccc(C)c2)cc1O	1	14*	0	2	1	-2
Cc1ccc(NC(=O)NC23CC4CC(CC(C4)C2)C3)cc1	-7	5.6*	0	-22	1	3
Cc1ccc(NC(=O)COc2ccccc2C(=O)NC(C)c2ccccc2)cc1[N+](=O)[O-] (centres undefined)	17	7.1*	0	10	0	-13
O=C(CSc1nnc(-c2cccnc2)o1)Nc1nc(-c2ccccc2)cs1	10	7.5*	0	3	-1	-2
Cc1ccc(C(=O)Nc2cccc(C(F)(F)F)c2)o1	19	7.1*	0	-5	1	11
Cc1ccccc1Nc1nc(N)nc(COC(=O)c2cc(=O)c3ccccc3o2)n1	2	8.0*	0	-10	-1	-1
SMILES	MITF primary	GPR151 ag	FBW7 activator	TEAD-YAP inh	GPR151 confirm	GPR119 counter
CC1CCN(S(=O)(=O)c2ccc(F)c(C(=O)Nc3ccc(F)cc3)c2)CC1	-9	0	0	-11	nt	nt
Cc1ccc(OCC(=O)N(C)C2CCCCC2)cc1C	-5	5.0*	0	-73	-1	7
CCC(C(=O)N1CCCCC1)n1c2ccccc2c2cn[nH]c(=O)c21 (centres undefined)	22	-1	0	3	nt	nt
O=C(O)CCN1C(=O)/C(=C\c2ccco2)SC1=S	36	11*	0	-6	-1	8
Cc1ccc(S(=O)(=O)N2C(C)CCCC2C)c(C)c1 (centres undefined)	2	0	0	7	nt	nt
O=C(COc1ccc(Cl)cc1)N1CCC[C@@H]2CN(Cc3ccsc3)CC[C@H]21	1	0	0	1	nt	nt
O=C(Nc1ccc(S(=O)(=O)NCCc2ccccc2)cc1)c1ccccc1F	-6	1	0	2	nt	nt
O=C1Nc2ccc(Br)cc2/C1=N\N=C\c1ccccc1	6	0	0	7	nt	nt
Nc1n[nH]c(-c2ccc([N+](=O)[O-])c(Cl)c2)n1	16	-1	0	-17	nt	nt
CCCN(Cc1ccc(C(=O)NC2CCC(O)CC2)c(=O)[nH]1)CC1CC1 (centres undefined)	-10	2	0	-13	nt	nt
Cc1ccc(S(=O)(=O)N(CC(N)=O)c2cccc([N+](=O)[O-])c2)cc1	-1	8.4*	0	-7	1	-1
Cc1ccc(-n2cc(-c3ccccc3)c3c(NCc4ccccc4)ncnc32)cc1	-2	0	0	12	nt	nt
Cc1ccc(S(=O)(=O)Cn2nnnc2CN2CCN(c3ccccc3)CC2)cc1	-1	0	0	0	nt	nt
O=C(Cc1cn(-c2ccc(Nc3ccccc3)nn2)c2ccccc12)NCc1nc2ccccc2[nH]1	-1	5.3*	0	-10	0	-6
CC(C)Oc1ccc(C2CC(=O)NC(=O)C2)cc1	24	6.7*	1	0	0	13
CC(=O)N1CCCN(c2nc3cc(C)cc(C)c3cc2C#N)CC1	13	7.2*	0	11	-1	0
O=C(Cc1ccc(F)cc1)NCCc1ccc(F)cc1	-7	0	0	-11	nt	nt
COc1cccc(C(=O)NNc2nc3c(C)cccc3s2)c1	-11	-2	0	-5	nt	nt
CSc1nc(N)nc(SCC(=O)Nc2ccc(Cl)cc2)c1C#N	-7	11*	0	3	0	0
O=C(c1ccccc1F)N1CCN(CC2CC3C=CC2C3)CC1 (centres undefined)	39	0	0	5	nt	nt
CC(C)N1CCN(Cc2ccc(OC3CCCC3)cc2)CC1CCO (centres undefined)	10	17*	0	13	-1	2
COc1cccc(OC)c1NC(=O)CC(Cc1ccc(Cl)cc1)C(=O)O (centres undefined)	10	5.0*	0	-6	0	-5
